From PubChem BioAssay AID588477 (NMMLSC, 2011) come the findings set out here.

The test system of the assay is Rab7. Briefly: inhibitors of Bodipy-GTP binding across eight GTPases, SAR follow-up, selectivity assay for Cdc42 probe extension project, biochemical, round 1 SAR, Mg buffer, multiplex flow cytometry (AID 588477). The following applies: GST-GTPase beads; series mostly up to 100 µM.

Each structure is given as a SMILES string. Activity calls are given as the source filed them.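 How the source made its calls: active means valid curve fit with half-effect dose at most 10 µM and total binding change across doses of 30 points or more; inactive means the rest.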

Take `O=C(C#Cc1ccccc1)c1cccc([N+](=O)[O-])c1`: the result was inactive.

On to `COc1ccc(C2CC(c3ccccc3)=NN2c2ccc(S(N)(=O)=O)cc2)cc1` (configuration not stated), for which the call was inactive.
